NS1 function inh: blocks influenza NS1 protein function. Potency, µM (titrated, usually from 46.1 µM), for inactives: at the highest dose activity, positive = more growth. 270,000 tested, 0.4% active; calls by dose curve; further: potency means the concentration at half of the fitted maximal effect; actives are rising curves; nearly all actives have a fitted effect of over 50% in size
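OD600 was taken as the measure of yeast growth restored by compound in an NS1-expressing S. cerevisiae strain. Cells had been washed out of glucose medium and diluted 1:100 into galactose -URA medium, pH 6.0.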
CHX counter: counter-screen hit for Shiga toxin inhibitors, cycloheximide; cell reporter, cycloheximide protein synthesis inhibition counterscreen; max response, %; 300,000 tested, 12% active; AID 2314; in the data active means max response mostly above about 13%, no sharp cut-off; inactive means mostly below about 14%; further: read at 38.3 µM for the half of the compounds with a filed dose; 0% is about no effect
Shiga inhibitor: blocks Shiga toxin action in Vero cells. Vero cells, Shiga toxin protein synthesis inhibition reporter. inhibition, % at 38.7 µM. 290,000 tested, 9.2% active. AID 2315; in the data active means inhibition mostly above about 28%, no sharp cut-off; inactive means mostly below about 43%; further: 0% is about no effect
Pf growth 48h: P. falciparum growth inhibition at 48 hours (one generation). 310,000 tested, 5.9% active. AID 504832. P. falciparum luciferase growth in erythrocytes, 48 h. Potency, µM (highest dose often 28.7 µM), for inactives: at the top dose activity change, negative = inhibition, hits mostly inhibitors; further: potency means the concentration at half of the fitted maximal effect; on the % scale 0 is the no-effect control and ±100 the full control effect
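Here the parasites carry a stable luciferase gene and grow inside erythrocytes in Albumax-based RPMI medium with compound for one erythrocytic cycle. Activity is scored as loss of luminescent signal.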
Pf growth 96h: inhibits malaria parasite growth, 96 h; P. falciparum luciferase reporter growth, 96 h; Potency, µM (top dose mostly 28.7 µM), inactives show top-dose activity change, negative = inhibition, hits mostly inhibitors; 320,000 tested, 6.9% active; AID 504834; further: potency means the concentration at half of the fitted maximal effect; on the % scale 0 is the no-effect control and ±100 the full control effect
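Compounds incubated with erythrocytes infected by luciferase-expressing P. falciparum (2% hematocrit, 0.05% parasitemia final) for 96 hours, 37 C in 5% CO2. Growth inhibition scored as decreased luciferase luminescence.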
SARS PLP yeast: inhibitors of SARS-CoV papain-like protease in yeast; S. cerevisiae expressing SARS-CoV PLpro, growth rescue; Potency, µM (top dose mostly 32.9 µM), without a hit: at the top dose activity, positive = growth rescue, hits mostly activators; 330,000 tested, 0.19% active; calls by dose curve; further: potency means the concentration at half of the fitted maximal effect; 0% is about no effect; nearly all actives have a fitted effect of over 55% in size
An asterisk follows results filed as active; ? = inconclusive; / = not tested or not shown. Compounds with a hit are over-represented: about 21% of the library has one in this group of screens. Unless noted, the call rests on the fitted dose curve; in most records, active means well fitted inhibition curve with a large enough effect; inconclusive means small, poorly fitted or top-dose-only effect, or another doubt; inactive means no such curve, though single readings can be large or run the other way.

SMILES	NS1 function inh	CHX counter	Shiga inhibitor	Pf growth 48h	Pf growth 96h	SARS PLP yeast
CCC(CC)C(=O)c1c[nH]c(C(=O)OC)c1	-1%	-2	-5	14%	5%	-1%
CCOc1ccc(N(CC(=O)N2CCN(c3ccccc3OC)CC2)S(=O)(=O)c2ccc(F)cc2)cc1	-14%	2	2	?	0.93µM*	1%
COc1ccc(C(=O)Nc2cccnc2)cc1	-15%	26	64	96%	/	4%
C=CCOc1c(CNc2ccc(C(=O)O)cc2)cccc1OC	-6%	-2	-1	13%	4.7µM*	4%
CCOC(=O)N1CCC(NC(=O)c2ccc3c(c2)sc2nc(-c4cccc(OC)c4)cn23)CC1	?	7	35	7.4µM*	10%	24%
COc1ccc(C(=O)N2CCN(c3ncccn3)CC2)cc1[N+](=O)[O-]	5%	1	-11	5%	?	1%
Cc1ccc(-c2nc3c(c(=O)c4ccccc4n3C)c(=O)n2-c2ccc(F)cc2)cc1	-1%	-1	5	8.3µM*	-25%	0%
O=C(NCCOc1ccc(F)cc1)C1CCN(S(=O)(=O)c2ccccc2)CC1	-9%	-5	14	13%	0%	-2%
O=C1CCSc2ccc(Cl)cc2N1Cc1ccc(Cl)cc1	3%	-5	-7	?	15µM*	-7%
Nc1nc(Cl)cc(-c2ccccc2)n1	3%	1	-3	0%	-1%	0%
O=C(CNC(=O)c1ccc(Cl)c([N+](=O)[O-])c1)OC1CCCCC1=O (stereo not drawn)	/	/	/	0%	3%	-1%
COc1cccc(-c2noc(C3CCCN(C(=O)Cc4ccccc4)C3)n2)c1 (stereo not drawn)	-10%	23*	24	22%	8%	-3%
CCOC(=O)N1CCN(c2c(NCCCN3CCCCCC3)c(=O)c2=O)CC1	3%	-9	-5	/	10µM*	-2%
NS(=O)(=O)c1ccc(NC(=O)C2C3C=CC(C3)C2C(=O)O)cc1 (stereo not drawn)	4%	-3	-13	8%	148%	0%
CC(C)Oc1cccc(-c2cc(C(=O)N3CCN(S(C)(=O)=O)CC3)c3ccccc3n2)c1	-25%	37*	57	?	?	0%
CC1Sc2ccc(S(=O)(=O)CCC(=O)NCc3ccc(Cl)cc3)cc2NC1=O (stereo not drawn)	-7%	-1	-2	-4%	?	2%
COc1ccc(NC(=S)Nn2cnnc2)cc1OC	7%	-2	-11	3%	2%	0%
COc1ccc(N2CCN(C(=O)C3CCC(Cn4c(=S)[nH]c5ccccc5c4=O)CC3)CC2)cc1 (stereo not drawn)	-21%	0	-9	?	15%	-4%
CC(=O)Nc1cc(C(=O)NCCN2CCN(Cc3ccccc3)CC2)ccc1Sc1ccc(C)cc1	/	7	-1	?	-10%	-1%
O=C(Nc1ccc(Br)cc1)c1ccccc1Br	-26%	55*	90*	128%	8%	0%
COc1ccc(/C=N/NC(=O)Cc2ccc(Cl)cc2)cc1OC	/	1	21	2%	?	1%
O=C(N/N=C/c1cccc([N+](=O)[O-])c1)c1nc2ccccc2c(=O)[nH]1	1%	19*	33	99%	60%	0%
CC(=O)c1ccc(NC(=O)[C@@H]2CCCN2C(=O)OC(C)(C)C)cc1	1%	51*	87*	58%	62%	1%
COC(=O)CC1(C(=O)OC)Oc2ccc(Br)cc2C(=O)N1c1cc(Cl)c(Cl)cc1Cl (stereo not drawn)	3%	8	-3	?	?	-3%
CCC(=O)Nc1sc2c(c1C#N)CCCCC2	-8%	36*	72*	58%	/	-5%
SMILES	NS1 function inh	CHX counter	Shiga inhibitor	Pf growth 48h	Pf growth 96h	SARS PLP yeast
COc1ccc(NC(=O)CN2CCC(NC(=O)C3CCCCC3)CC2)c([N+](=O)[O-])c1	-3%	-2	-34	4%	?	-2%
CC1(C)Cc2c(sc(NC(=O)C(=O)N3CCCCC3)c2C(=O)O)CO1	14%	-5	-5	1%	-4%	9%
Cc1ccc(NS(=O)(=O)c2ccc3c(c2)NC(=O)CCS3)cc1F	4%	7	-3	9.3µM*	-20%	19%
Clc1cccc(OCc2nnc(-c3ccccc3Br)o2)c1	-35%	38*	86*	?	?	-16%
CCCC(=O)O[C@]1(C(=O)CCl)[C@@H](C)C[C@H]2[C@@H]3CCC4=CC(=O)C=C[C@]4(C)[C@@]3(F)C(=O)C[C@@]21C	?	-1	29	1.7µM*	1.3µM*	1%
CCN(CC)c1ccc(S(=O)(=O)N2CCCCC2)cc1NC(=O)CN1C(=O)NC2(CCCC2)C1=O	/	/	/	?	?	-6%
CC(C)(C)c1cnnn1-c1ccc(NC(=O)c2ccc(Br)o2)cc1	-29%	-2	-25	10µM*	261%	14%
CCCSc1ccc([C@@H]2[C@@H]3C(=O)N(C)C(=O)[C@@H]3[C@]3(C(=O)OC)CCCCN23)cc1OC	/	/	/	13µM*	?	-2%
COc1ccc(-c2c(C#Cc3ccsc3)c3cc(-c4ccc(C(N)=O)cc4)ccc3n2C)cc1	/	/	/	/	/	5%
COc1ccccc1-c1oc2ccccc2c1C#CC1(N)CCCCC1	/	/	/	8.3µM*	3.3µM*	-1%
CC(NC(=O)c1cc(COc2c(F)cccc2F)on1)c1cnn(-c2ccccc2)c1 (stereo not drawn)	-10%	25*	76*	3%	?	0%
O=C(Cc1n[nH]c(=O)c2ccccc12)Nc1cccc(S(=O)(=O)N2CCCC2)c1	1%	-1	-16	?	?	2%
CSCC[C@H](NC(=O)N1CCn2c1nc1ccccc12)C(=O)NCc1ccccc1	-11%	-3	-4	-5%	1%	11%
Cc1c(Cl)cnc(NC(=O)COC(=O)C2CC3CCCC(C2)C3=O)c1Cl (stereo not drawn)	/	/	/	?	?	-8%
Fc1ccc(N2CCN(C3=Nc4cccc5cccc3c45)CC2)cc1	/	24*	74*	-18%	?	0%
O=c1c(-c2nc3ccccc3s2)cccn1Cc1ccc(Cl)c(Cl)c1	6%	-3	-2	?	?	1%
COc1ccc(CNC(=O)Cn2nc(C(F)(F)F)cc2C)cc1	0%	7	-8	0%	13µM*	1%
CCOC(=O)c1cn2ccc(C)cc2n1	-3%	29*	77*	53%	23%	-1%

High-throughput results: PubChem BioAssay, National Center for Advancing Translational Sciences (NCATS)
